This is a sample that favours compounds with a hit; in the whole collection about 2.8% have one here.
IP6K1 inhibitor: Primary qHTS assay for small molecule inhibitors of Inositol hexaphosphate kinase 1 (IP6K1); activity change, % (series mostly up to about 58 µM); IP6K1 kinase, ADP-Glo luminescence, 2 h; stronger effect = lower value; Inositol hexakisphosphate kinase 1 (Homo sapiens), Q92551; AID 1645851, 2021; 0.81% of 140,000 active; in the data active means activity change below about -25%; further: on the % scale 0 is the no-effect control and ±100 the full control effect
Target sequence (Q92551 whole entry, looked up): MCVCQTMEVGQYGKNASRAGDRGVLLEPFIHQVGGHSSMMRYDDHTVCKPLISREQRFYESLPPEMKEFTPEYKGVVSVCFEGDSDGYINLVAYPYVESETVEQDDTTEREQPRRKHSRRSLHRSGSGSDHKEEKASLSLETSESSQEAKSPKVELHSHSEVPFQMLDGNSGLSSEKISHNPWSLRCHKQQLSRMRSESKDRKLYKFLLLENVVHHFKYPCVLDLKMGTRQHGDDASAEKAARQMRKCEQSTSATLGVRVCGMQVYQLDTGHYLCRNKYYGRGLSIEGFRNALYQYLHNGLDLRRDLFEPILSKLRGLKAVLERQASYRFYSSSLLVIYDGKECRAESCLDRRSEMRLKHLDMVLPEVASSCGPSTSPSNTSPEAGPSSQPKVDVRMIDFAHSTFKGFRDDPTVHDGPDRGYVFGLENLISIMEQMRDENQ
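ADP-Glo luminescence measures ADP made by human IP6K1 during a 2 h RT reaction with ATP/IP6 (mix at 1.3 mM/130 uM); top library doses 57.5 and 19.1 uM final.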
KDM5B inh: Primary screen for KDM5B Histone Demethylases FDH-coupled qHTS; Lysine-specific demethylase 5B (Homo sapiens), Q9UGL1; KDM5B demethylase, FDH-coupled NADH fluorescence (FDH is formaldehyde dehydrogenase); Potency, µM (highest dose often 57.7 µM), most hits filed as inhibitors; 2.6% of 220,000 active; AID 1347165, 2019; further: potency means the concentration at half of the fitted maximal effect; 0% is about no effect; nearly all actives have a fitted effect of over 70% in size
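Inhibition is measured as reduced NADH fluorescence generation from FDH coupling to formaldehyde release. Truncated KDM5BΔAP at 200 nM final acts on H3K4me3 peptide (12.5 µM in substrate mix) in pH 7.5 HEPES buffer with Tween-20, 30 min, room temperature.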
IP6K1 conf: Confirmatory qHTS assay for small molecule inhibitors of Inositol hexaphosphate kinase 1 (IP6K1); recombinant IP6K1 kinase, ADP-Glo luminescence, 2 h; shares compounds with IP6K1 inhibitor; 13% of 1,200 active; Potency, µM (titrated, usually from 49 µM), for inactives: at the top dose activity change, negative = inhibition, most hits filed as inhibitors; further: potency means the concentration at half of the fitted maximal effect; on the % scale 0 is the no-effect control and ±100 the full control effect; nearly all actives have a fitted effect of over 65% in size
Active calls of the source: *; i = inactive; u = inconclusive; x = not tested or not shown; ! = repeats disagree. Unless noted, the call rests on the fitted dose curve; in most records, active means well fitted inhibition curve with a large enough effect; inconclusive means small, poorly fitted or top-dose-only effect; inactive means no such curve, though single readings can be large or run the other way.

SMILES	IP6K1 inhibitor	KDM5B inh	IP6K1 conf
O=C1[C@@H]2C[C@@H](O)CN2C2(CN(Cc3ccc(F)cc3)C2)C(=O)N1Cc1ccccc1	0	i	x
COc1cccc(-c2cnc3[nH]cc(CC(=O)NCc4cccnc4)c3c2)c1	-27*	u	u
CN1Cc2ncnc(NCCc3ccc(F)cc3)c2CN(c2ccc(Cl)cc2)C1=O	-29*	i	-7%
COc1cccc(C(=O)N2CCC(c3nc(C4CCOC4)no3)CC2)c1 (stereo not drawn)	-37*	u	-13%
COc1ccc(-n2c(=O)c3c4c(sc3n(Cc3cc(=O)n5c(C)cccc5n3)c2=O)CCC4)c(OC)c1	-39*	u	-10%
COc1cccc(-c2ccc(CN3CCCC(NC(=O)c4ccc(C)cc4)C3)cc2)c1 (stereo not drawn)	-3	x	x
O=C(NC1CCCCC1)c1cc(-c2ccc(Cl)cc2)nc2ccccc12	x	i	x
O=C(CSc1nc2ccccc2s1)Nc1ccc(F)c(F)c1F	x	i	x
Fc1ccc(-c2ccc3ncc(Nc4ccc5c(c4)OCO5)n3n2)cc1	-35*	i	u
CCC(=O)N1CCc2cc(Br)cc(S(=O)(=O)CCC(=O)N3CCN(c4ccccc4OC)CC3)c21	-27*	i	-6%
Cc1c(C(=O)Nc2cccc(C(F)(F)F)c2)sc2nc[nH]c(=O)c12	-32*	u	u
CC(C)c1cc(C(C)C)c(CC(=O)NS(=O)(=O)Oc2c(C(C)C)cccc2C(C)C)c(C(C)C)c1	-32*	x	u
CCC(=O)N1CCC(O)(c2ccccc2)[C@H](N2CCCC2)C1 (stereo partly drawn)	18	u	x
Cc1cc(-c2csc(NC3CCCC3)n2)c(C)n1NC(=O)c1nn(C)c(=O)c2ccccc12	x	i	x
O=C1CCC2(CCCO2)CCN1Cc1cccc(F)c1F (stereo not drawn)	-31*	i	-9%
COc1ccc(S(=O)(=O)Nc2ccc(Nc3cc(N(C)C)nc(C)n3)cc2)c(C)c1C	x	i	x
CN(C)c1cccc(NC(=O)C(c2ccccc2)c2ccccc2)c1	x	i	x
CC1=C(C(=O)Nc2cccc(C(F)(F)F)c2)C(c2ccc(OC(F)F)cc2)NC(=O)N1 (stereo not drawn)	x	i	x
O=C(C1CC1)N1CCCC(C(=O)N2CCCC(c3nc4ncccc4[nH]3)C2)C1 (stereo not drawn)	26	x	x
COCCn1ncc(N2CCC(C(=O)N3CCC(N(C)Cc4cccc(Cl)c4)CC3)C2)cc1=O (stereo not drawn)	38	i	x
O=C1CC2(CCN(C(=O)C3CCN([S+](=O)([O-])c4cccs4)CC3)CC2)Oc2ccccc2N1	9	x	x
Cc1noc(C)c1-c1cc2c(cc(-c3ccccc3)n2C)c(-c2ccnn2C)n1	-45*	i	u
c1cncc(-c2[nH]ncc2CNCc2cccs2)c1	x	i	x
Cn1c(SCC(=O)Nc2cccc(C#N)c2)nc2cc(-c3ccccc3)sc2c1=O	x	i	x
Cc1ccc(Nc2nnc(SC(C)C#N)s2)cc1 (stereo not drawn)	x	i	x
SMILES	IP6K1 inhibitor	KDM5B inh	IP6K1 conf
O=C1NCc2ccccc2CC12CCCN2Cc1c(F)cccc1Cl (stereo not drawn)	-2	i	x
CCOC(=O)c1cnc2c(OC)cccc2c1Nc1ccc(N(C)C)cc1	x	i	x
COc1ccc(CCNc2nc3c(-c4cccc(C)c4)nnn3c3ccccc23)cc1OC	-32*	u	-5%
CC(=O)Nc1ccc(C(C)=O)cc1OCc1ccccc1C	x	i	x
O=C(Cc1ccccc1F)N1CCOc2ccc(CN3CCc4ccccc4C3)cc2C1	-9	i	x
Cc1c(O)nc(SCC(=O)Nc2cccc(C(F)(F)F)c2)n(-c2ccccc2)c1=O	x	i	x
Cc1cc(CNC(=O)c2cc(-c3cccnc3)cc3c2OCCN3C)no1	-24	u	x
CN1CCN(c2cccc(Nc3nc4c(-c5ccc(S(C)(=O)=O)cc5)cccn4n3)c2)CC1	-11	x	1%
CCN1CCN(C(c2ccc(F)cc2)c2sc3nc(-c4ccco4)nn3c2O)CC1 (stereo not drawn)	-29*	i	u
COCc1ccc2c(c1)c(OC(C)(C)C(=O)Nc1ccccn1)nn2Cc1ccccc1	-11	u	x
COCC(=O)N[C@H]1CO[C@H]2[C@@H]1OC[C@@H]2Nc1nccc(-c2cccc(C#N)c2)n1	-11	u	x
Cc1cnc(Nc2ccc(F)cc2Cl)nc1-c1c[nH]c(C(=O)NC(CO)c2cccc(Cl)c2)c1 (stereo not drawn)	-42*	x	9.2µM*
C[C@]1(CO)C2CC[C@@H](O)[C@@H](CC(=O)N3CCCC3)[C@]2(C)CC[C@H]1OC(=O)Nc1ccccc1 (stereo partly drawn)	7	i	x
COc1ccc(-c2ccc3nnc(CNC(=O)c4nccc5ccccc45)n3n2)cc1	-3	u	x
O=C(Nc1ccccc1)C1=C(c2ccccc2)SCCO1	x	i	x
O=C(OCc1ncc(-c2ccc(Cl)cc2)o1)c1cccc(F)c1	x	i	x
